Laboratory results: the supplement of paper PMC10338343
± gives the standard deviation.

Test system: MILI (PIWIL2) piRISC loaded with piRNA #1 (26 nt)
Assay: pre-steady-state target cleavage rate (min^-1); guide: piRNA #1 5'p-UGAGGUAGUAGGUUGUAUAGUAUCCA; MIWI and MILI are mouse PIWI proteins and EfPiwi is from a freshwater sponge; tags in brackets are library labels; higher = faster piRNA-guided slicing of the target
Details: auxiliary factor: 500 nM mouse GTSF1
Experimental: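 Cleave-'n-Seq: a library of target RNAs (target site embedded in constant flanks, ACAGCATTCCGCGTTAGTGATATCCG... 5' flank; DNA-blocked outside the site) at 0.1 nM was incubated with 1 nM active mouse MILI or MIWI piRISC (synthetic 5'-monophosphorylated piRNA guide) with or without 500 nM mouse GTSF1 at 33 °C for 1 min to 16 h. Uncleaved targets were sequenced and normalised to non-target controls, and the pooled three trials were fitted to a burst-and-steady-state model to give the pre-steady-state cleavage rate (min^-1; k3 is constrained to at most 1e-4). Sequence is the target site only; target names encode pairing extent (gX:gY) and contiguous / 1-mismatch / 2-mismatch / bulge geometry. Fits with R² ≤ 0 are excluded.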

Sequence	pre-steady-state target cleavage rate
GGAGACCUAACUAUACAACCUACUAACUCA	0.1 ± 0.03
GGAGUGGAUACUAUUCAACCUUCUACCUCA	0.00907 ± 0.0019
GGAGAGGAUACUAUACAAGCUACUACCUGA	0.111 ± 0.015
GGAGACCUAUGAUUACAUCCUACUACCACA	0.0105 ± 0.0035
GGAGACCAUAGUAUAGAACCUACUACCUCA	0.105 ± 0.011
GGAGUGGAAACUAUACAACGUACUACCUCA	0.0251 ± 0.0048
GGAGACCUAUGAUAACAACCUACUACCUCA [g2:g16:cont:t1A]	0.00406 ± 0.003
GGAGACCAUACUAUACAACCUAGUACCACA	0.00768 ± 0.0041
GGAGACCUAUGAUAUGUACCUACUACGAGA [g5:g13:cont:t1A]	< 0.0001
GGAGUGGAUACUAUAGAACCUACUAGCUCA	0.00733 ± 0.0025
GGAGACCUUACUAUACAACCUACUACCUCG [g2:g22:cont:t1G]	0.173 ± 0.015
GGAGACCAUCCUAUACAACCUACUACCUCA	0.16 ± 0.03
GGAGACCUAUGUAUACAACCUACUCCCUCA	0.0316 ± 0.0063
GGAGACGAUACUAUACAACCAUCUACCUCA	0.00466 ± 0.003
GGAGACGAAACUAUACAACCUACUAGCUCA	0.083 ± 0.025
GGAGACGAUACUAUUCAACCUACUACCACA	0.161 ± 0.014
GGAGUGGAUACUAUACAAGGUACUACCUCA	0.0661 ± 0.0076
GGAGUGGAUACUAUACAACCUUCUACCUCA	0.00895 ± 0.002
GGAGAGGAUACUUUAGAACCUACUACCUCA	0.153 ± 0.0078
GGAGUGGAUAGUAUACAACCUACUUCCUCA	0.0138 ± 0.0048

Sequence	pre-steady-state target cleavage rate
GGAGACCUAUGAAUACAAGCUACUAGCUCA	0.00622 ± 0.0027
GGAGACCAAACUAUACAACCUACUACGUCA	0.042 ± 0.015
GGAGACCUAUCUAAACAACCAACUACCUCA	0.00401 ± 0.0024
GGAGACCUAUGAUAUCAUGCUACUACCUCA	< 0.0001
GGAGACCUAUGAUUACAACCUACUACCUUCA	0.00664 ± 0.0022
GGAGACCUAACUAUACAACCUACUACCUGA	0.108 ± 0.03
GGAGUGGAUACUAUGACAACCUACUACCUCA	0.188 ± 0.011
GGAGAGCAUACUAUACAACCUACUACCUCA	0.188 ± 0.015
GGAGACCAUACUAUACAUGGUACUACCUCA	0.00626 ± 0.0026
GGAGACCAUACUAUACAACCUACUAGCUGA	0.0115 ± 0.0056
GGAGAGGAUACUAUAUCAACCUACUACCUCA	0.107 ± 0.0098
GGAGACCUAACUAUACAACCUACUACCUCU [g2:g21:cont:t1U]	0.152 ± 0.025
GGAGACCUAACUAUACAACCUAGAACCUCA	0.00531 ± 0.005
GGAGACCUAUGAAUACAACCUACUACCAUCA	0.00646 ± 0.0026
GGAGACCUAUGACUACAACCUACUACCUCA	0.00416 ± 0.0019
GGAGAGGAUACUAUACAACCUACUACGACA	0.0606 ± 0.017
GGAGACGAUACUAUACAUCCUACUACCUCA	0.289 ± 0.024
GGAGACCUAUCUAUACAACCUAACUACCUCA	0.00833 ± 0.0023
GGAGACGAUACUAUUGAACCUACUACCUCA	0.157 ± 0.016
GGAGACCUAUCUAUACAAGCUACUAGCUCA	0.0812 ± 0.018
